Measurements: ChEMBL document CHEMBL4513216, “Probing the Open Global Health Chemical Diversity Library for Multistage-Active Starting Points for Next-Generation Antimalarials” (ACS Infect Dis, 2020)
The whole screen tested about 68,000 compounds, of which about 2,700 (4%) showed an effect of 50% or more. This is one part of a sample in which strong results are shown more often than they occur.

System: Plasmodium berghei
Experiment: Screen against P. berghei liver stage (PbLuc), transformed with Luciferase, at 2uM
Type: functional, HepG2
Details: tested at 2 uM

SMILES	INHIBITION [%]
Cc1nnc(CN2CCOC(c3ccc(Cl)cc3)C2)o1 (centres undefined)	57.75
CS(=O)(=O)N1CCC2(CC1)COC(COc1cccnc1)C2 (centres undefined)	19.91
CC(C)C(C)(C#N)NC(=O)Cn1cc(I)cn1 (centres undefined)	64.9
CCOc1ccccc1CNCC1CCN(CC(C)O)CC1 (centres undefined)	21.43
CN1CCCC1c1cccc(Cc2ccc(F)cc2)n1 (centres undefined)	16.32
CCN1CCC2(CCN(c3ncccn3)CC2)C1=O	32.05
CC(C)c1cccc(S(=O)(=O)NCCCN2CCC(O)CC2)c1	-13.21
Cc1nccn1-c1ncccc1NC(=O)CCOCC(C)C	53.54
N#Cc1ccccc1N1CCCN(C(=O)CCc2nccs2)CC1	63.95
Cc1cccc(NC2CCN(C(=O)Nc3ccccn3)CC2)n1	-7.13
CCn1c(C2CCCN(Cc3ccnc4ccccc34)C2)nn(C)c1=O (centres undefined)	17.48
CN(C)C(=O)COCc1cncc2c1CCN(Cc1ccccn1)C2	41.93
CC(C)C(=O)NCCNC(=O)C12CCC(=O)N1c1cc(Cl)ccc1S2 (centres undefined)	79.21
CN1C(=O)CCC12CCCN(C(=O)c1ccncc1F)C2 (centres undefined)	-39.56
Cc1ccc(CN2CCC3(CC2)CC(c2cccnc2)C(=O)N3C)o1 (centres undefined)	8.6
CC(C)c1nnc2n1CCN(C(=O)CN1CCc3sccc3C1)C2	-9.3
CN(CCc1cccs1)CCc1nccs1	55.25
Cn1cc(C(=O)N2CCCC(C(=O)CCc3ccccc3)C2)cn1 (centres undefined)	18.12
CN1CCCCC1Cc1nc2c(cc1C(N)=O)CCC2 (centres undefined)	62.39
CN(C)CCOc1ccccc1N1CCN(C(=O)C(C)(C)C#N)CC1	-4.91
COc1ccc(CNC(C)c2cccc(Br)c2)c(OC)c1OC (centres undefined)	0.8
CCCN1CCC2(C1)c1ccccc1S(=O)(=O)N2Cc1ccccc1 (centres undefined)	9.87
N#CC1(C(=O)N2CCCN(Cc3cscn3)CC2)CCCCC1	7.71
O=C(c1ccnnc1)N1CCN2C[C@H](OCc3ccccn3)C[C@H]2C1	26.94
Cc1nn(C)c2nc(C3CC3)c(Cl)c(C(=O)O)c12	52.23
COc1ncccc1C1CC(=O)NCc2nc3ccccn3c21 (centres undefined)	29.41

SMILES	INHIBITION [%]
CCOCCNC1(c2ccc(Cl)cc2)CCOCC1	32.26
CCc1n[nH]c(C2CN(Cc3csc(COC)n3)CCO2)n1 (centres undefined)	12.58
c1cnc(N2CCC(C3CCN(CCCn4cccn4)C3)CC2)nc1 (centres undefined)	19.04
CC(C)Oc1cc(N2CCN(Cc3ccsc3)C(CCO)C2)nc(N)n1 (centres undefined)	51.76
COC1(CNC(=O)c2ccoc2)CCSC1 (centres undefined)	28.5
CN(C)c1ccc(NC(=O)NCc2ccc(Cl)s2)cn1	17.62
COc1ccc(-c2ccc(C3CNCCO3)nc2)cc1 (centres undefined)	84.26
CNC(=O)Cn1nc(C(C)C)c2cnn(C(C)(C)C)c2c1=O	-30.6
O=C(Nc1ccc2c(ccn2CCN2CCOCC2)c1)c1ccccn1	13.72
CCc1ccc(C(C)NC(=O)N2CCC(n3cncn3)CC2)cc1 (centres undefined)	38.06
CC(=O)N1CCC(Cc2nccnc2-c2c(C)n[nH]c2C)C1 (centres undefined)	26.14
CCC(C)C(=O)NCc1cccc(OCCN(C)C2CCOCC2)c1 (centres undefined)	-13.37
Cc1n[nH]c(C)c1CC(=O)NCCc1ccccc1	25.21
COCCN1CCC2(CCN(C(=O)c3ccc(F)cc3)CC2)C1=O	4.59
CC(C)[C@@H]1CN(C(=O)CN(C)Cc2ccccc2)C[C@H]1C(=O)O	35.46
O=C(CNC(=O)c1ccccc1F)NCc1ccccn1	-20.05
CNc1ncc(CN(C)C(=O)CCc2[nH]nc3c2CCCC3)cn1	50.57
Cc1occc1C(=O)N1CCC2(CCN(Cc3ccccn3)C2=O)C1 (centres undefined)	49.25
CSc1ccccc1-n1ccnc1-c1cn(C2CCNCC2)nn1	14.55
Fc1cccc(Cl)c1CN1CCn2c(nnc2C2CC2)C1	7.67
CC(C)n1cc(C(=O)NCCN(C)C)c2n[nH]c(=O)c-2c1	9.1
COc1cc(NC(=O)c2ccc(CN3CC[C@H](O)C3)cc2)cc(OC)c1	20.71
CN(C)CCC1CCCCN1Cc1cnc(-c2ccccn2)nc1 (centres undefined)	53.12
Cc1cc(C)cc(C(=O)N2CCCN(CC(N)=O)CC2)c1	16.13
CC(C)C1CCCN1C(=O)c1ccc(-n2ncc(C#N)c2N)cc1 (centres undefined)	-36.67
CNS(=O)(=O)c1ccc(C(=O)NCCNc2ncccn2)cc1	-75.02

SMILES	INHIBITION [%]
O=C1CN(C(=O)C2CCCCC2)CC(O)CN1Cc1ccc(Cl)cc1 (centres undefined)	43.15
COc1cc(I)c(Cl)cc1C(=O)N(C)C	32.04
CCN1CCN(C(=O)c2[nH]c3ccccc3c2Cl)[C@H]2CS(=O)(=O)C[C@H]21	25.65
COCCNc1nc2c(c(NCCc3cccs3)n1)CCNCC2	-15.37
Cc1nc(C(C)C)ncc1C(=O)N1CCCC(N2CCCC2)C1 (centres undefined)	11.44
O=c1cc(Cn2ccnc2)nc2n1CCCN(Cc1ccco1)C2	-0.18
Cn1ccnc1CN(CCO)C(=O)c1cc2ccccc2o1	22.27
c1cc(-c2noc([C@@H]3CCCN3C3CCC3)n2)cc(N2CCCC2)n1	23.81
Cc1noc(C)c1-c1cncc(C2CCCN2Cc2cc[nH]n2)n1 (centres undefined)	46.98
COc1ccc(C[C@H]2CN(C3CCOCC3)CC[C@H]2OCC2CC2)cc1	68.29
Cn1c(C(=O)N2CC[C@@]3(O)CCCC[C@H]3C2)cc2ccccc21	5.04
Cc1nc(N2C[C@H]3CNC[C@H]3C2)c2sccc2n1	50.98
NC(=O)c1ccc(CN2CCCC(N3CCCCCC3)C2)cc1 (centres undefined)	9.8
CC(C)c1nc(C2CCCN(C(=O)c3cccc4c3OCO4)C2)no1 (centres undefined)	17.59
Cc1ccc(C(=O)N(C)CC(=O)Nc2cccc(C)n2)cn1	23.76
Cc1ccc(NC2CCN(C(=O)Cc3c(C)noc3C)CC2)nn1	-25.13
Cc1cc(CN2CCN(C(=O)NCc3ccc(C)s3)CC2)on1	6.63
NC(=O)C1(CCCc2ccccn2)CCCN(CCO)C1 (centres undefined)	-17.3
CCn1c(=NC(=O)CSCC(=O)Nc2nccs2)sc2ccccc21	-35.96
CCCn1nccc1NC(=O)CN1CCCC1Cn1cc(C)cn1 (centres undefined)	50.32
CCN(Cc1ccncc1)CC1(O)CCN(C(=O)c2cccc(C)c2)C1 (centres undefined)	45.73
O=C(C1CCCOC1)N1CCCc2ccccc21 (centres undefined)	53.29
Cc1nc(CO[C@@H]2CN(Cc3ccsc3)[C@@H]3COC[C@@H]32)cs1	24.43
Cc1ccc(-c2nc(CN3CCn4c(nnc4C4CC4)C3)cs2)o1	-110.74
Cc1cc(N2CCN(CCO)CC2)nc(-c2ccncc2)n1	1.22
N#Cc1ccc(CN2CCCN(CCCn3cncn3)CC2)cc1	65.3

SMILES	INHIBITION [%]
CC(O)CN1CCN(C(=O)c2cnc(OC(C)C)c(Cl)c2)CC1 (centres undefined)	19.59
O=C(C1CC=CC1)N1C[C@H]2CN(Cc3ccncc3)C(=O)[C@H]2C1	30.57
Cc1cccc(CC(=O)N2CCOCC2c2c(C)n[nH]c2C)c1 (centres undefined)	37.57
Cc1nn(C)c(Cl)c1C1CCCN1C(=O)c1ccc(O)nc1 (centres undefined)	-36.73
CC(C)CC(=O)NS(=O)(=O)c1ccc2c(c1)OCCCO2	-32.2
Cc1cc(CN2CCC(C3Nc4ccccc4S(=O)(=O)N3)CC2)oc1C (centres undefined)	22.81
CCN(CC)S(=O)(=O)N(CC)Cc1ccc2c(c1)OCCO2	-3.05
Cc1ccc(CC(=O)N2CCCC(c3cc(C(N)=O)[nH]n3)C2)cn1 (centres undefined)	14.53
CC(C(=O)Nc1ccc(N2CCCCC2)nc1)n1ccnc1 (centres undefined)	-34.5
COCCCNC(=O)CN(C)C1CCCN(c2cccnn2)C1 (centres undefined)	64.16
c1ncn(Cc2nnc(C3CCN(CC4CC4)CC3)n2C2CC2)n1	30.96
O=C(Nc1cnn(CCN2CCOCC2)c1)c1cc(F)ccc1F	53.03
CC[C@@H]1N(Cc2ccco2)CCC[C@]12CCC(=O)N2C	53.46
Cn1cc(CN2CCCN(C(=O)c3ccc4ccccc4n3)CC2)cn1	30.05
Cc1cccc(COc2ccc(C(C)N)cc2)c1 (centres undefined)	54.49
Cc1cc(NC(=O)Cn2nc(C)c(C#N)c2N)ccc1Br	55.86
CCN1CCN(C)C2(CCN(C(=O)CC(F)(F)F)CC2)C1=O	-2.81
CCS(=O)(=O)c1ccccc1N1CCC(NC(=O)NC2CCCC2)CC1	64.71
Cn1ccnc1SCC(=O)NCCC1CCCO1 (centres undefined)	-38.4
Cc1noc(-c2ccnc(Oc3cccc(CN4CCCC4)c3F)c2)n1	43.15
CS(=O)(=O)CCC(=O)N1CCC2(CCCN(C3CCOCC3)C2=O)C1 (centres undefined)	-11.19
O[C@@H]1CCN(CC2CC2)[C@H]1Cc1ccccc1	-17.26
COc1cccc(OC)c1C(C(=O)O)N(C)Cc1c(C)n[nH]c1C (centres undefined)	17.2
CC1N(CC2CC2)C(=O)COC12CCN(C(=O)c1cccs1)CC2 (centres undefined)	32.04
c1ccc(CN2C[C@H]3CC[C@@H](C2)N(Cc2nnc(C4CC4)o2)C3)cc1	-14.49
c1coc(CN2CCCC3(COCCN(Cc4c[nH]nn4)C3)C2)c1 (centres undefined)	-10.66
